Test [1] concerns the target Alpha-galactosidase A (Homo sapiens) (UniProt P06280). Briefly: Counterscreen for Glucocerebrosidase Inhibitors: qHTS Assay for Human alpha-Galactosidase at pH 4.5 (AID 992). Further: 0% is about no effect. The method, boiled down: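 Enzyme at 2 nM final was combined with compound (0.7 nM to 77 uM) and 80 uM 4-methylumbelliferyl alpha-D-galactopyranoside in 50 mM citric acid, 0.005% Tween-20, pH 4.5. After 20 min at room temperature, fluorescence was read (Ex 365/Em 440 nm); AC50 came from Hill fits.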

Test [2] addresses alpha-glucosidase (Oryza sativa, rice) (UniProt Q653V4). Briefly: Counterscreen for Glucocerebrosidase Inhibitors: qHTS Assay for Rice alpha-Glucosidase at pH 5.0 (AID 997).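 Further: 0% = full activity with enzyme and -100% = basal without enzyme.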 The essentials:
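Rice alpha-glucosidase (4 nM final) with 400 uM 4-methylumbelliferyl-alpha-D-glucopyranoside in citrate buffer pH 5.0, 20 min at room temperature, stopped at pH 10; fluorescence 365/440 nm, compounds 0.7 nM–77 uM, AC50 from Hill fits.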

Test [3] in a line: qHTS Assay for Lipid Storage Modulators (AID 1519; calls by dose curve; on activity change, negative = inhibition: on the % scale 0 is the no-effect control and ±100 the full control effect). The settings on record: Drosophila S3 cells, BODIPY lipid droplet/cell ratio, laser cytometry, cells loaded with oleic acid. The essentials: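 Cells seeded at 5,000 per well were treated with compounds over a concentration series and loaded with oleic acid (400 uM, as added). Lipid droplet fluorescence (488 nm excitation, 500-530 nm channel) was read by laser-scanning cytometry and normalized to 20 uM Triacsin C.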

Test [4] concerns the target DNA repair nuclease/redox regulator APEX1 (Homo sapiens) (UniProt P27695). Briefly: qHTS Validation Assay for Inhibitors of the Human Apurinic/apyrimidinic Endonuclease 1 (APE1) (AID 1705;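 further: TAMRA fluorescence gain over two minutes as APE1 cuts a quenched THF abasic duplex; on the % scale 0 is the no-effect control and ±100 the full control effect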). The method, boiled down: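 Read-out: TAMRA fluorescence (525 nm ex, 598 nm em) from cleavage of a quenched THF abasic-site duplex, 50 nM final; activity taken as intensity change between third and first of three reads 60 s apart.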

Test [5] in a line: Counterscreen for APE1 Inhibitors: Fluorescent Dye Displacement Validation Assay (AID 1707).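 Further: plate controls were ThO with dsDNA and no compound for no effect and ThO without dsDNA for full effect.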 The method, boiled down:
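Thiazole Orange displacement from dsDNA: 250 nM ThO with 50 nM TAMRA-labelled abasic-site (tetrahydrofuran) duplex in 50 mM Tris-HCl pH7.5, 50mM NaCl, 2 mM MgCl2, 0.01% Tween-20. Loss of endpoint fluorescence (ex 480 nm, em 540 nm) flags DNA binders.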

Test [6] addresses Endonuclease 4 (Escherichia coli (strain K12)) (UniProt P0A6C1). Briefly: Counterscreen for APE1 Inhibitors: qHTS Validation Assay for Inhibitors of Endonuclease IV (AID 1708). Further: on the % scale 0 is the no-effect control and ±100 the full control effect. The essentials:
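Enzymatic AP-site incision assay using a double-stranded THF substrate labelled with TAMRA and BHQ-2; released fluorescence signals activity. Enzyme 2 nM, substrate 50 nM, 15 min compound preincubation.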

Test [7] in a line: qHTS for differential inhibitors of proliferation of Plasmodium falciparum line 7G8 (AID 1815).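 Further: parasite growth measured after three days of incubation.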 Further: potency means the concentration at half of the fitted maximal effect.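 On activity change, negative = inhibition: plate controls were vehicle wells for no effect and reference inhibitor wells for full effect.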
The nature of test [8]: qHTS for differential inhibitors of proliferation of Plasmodium falciparum line GB4 (AID 1816).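 Further: parasite growth measured after 72 h incubation.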 Further: potency means the concentration at half of the fitted maximal effect.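 On activity change, negative = inhibition: 0% = vehicle DMSO and -100% = reference inhibitor.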 The settings on record: Potency: Plasmodium falciparum GB4 proliferation inhibition.
The nature of test [9]: qHTS for differential inhibitors of proliferation of Plasmodium falciparum line 3D7 (AID 1876). Further: potency means the concentration at half of the fitted maximal effect.
A short description of test [10]: qHTS for differential inhibitors of proliferation of Plasmodium falciparum line D10 (AID 1877).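 Further: parasites grown with compound for 72 h before DNA staining.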 Further: potency means the concentration at half of the fitted maximal effect.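 On activity change, negative = inhibition: plate controls were vehicle wells for no effect and reference inhibitor wells for full effect.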
A short description of test [11]: qHTS for differential inhibitors of proliferation of Plasmodium falciparum line Dd2 (AID 1882). Further: nearly all actives have a fitted effect of over 65% in size. Further: potency means the concentration at half of the fitted maximal effect.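 On activity change, negative = inhibition: compound exposure of 72 h on infected erythrocytes; plate controls were DMSO vehicle for no effect and 0.29 µM artemisinin for full effect.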 The settings on record: Potency: Plasmodium falciparum Dd2 proliferation inhibition. The method, boiled down: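 SYBR Green I DNA fluorescence read-out, ex 485/em 535 nm. Signals were normalized to 0.29 uM artemisinin and DMSO wells, then corrected using vehicle-only plates flanking each stack. Parasite growth ran 72 h in erythrocytes before lysis.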

Test [12] in a line: qHTS for differential inhibitors of proliferation of Plasmodium falciparum line W2 (AID 1883).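 Further: parasites grown with compound for 72 h before lysis and staining.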 Further: potency means the concentration at half of the fitted maximal effect.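 On activity change, negative = inhibition: 0% = vehicle wells and -100% = control inhibitor wells.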 To be noted: Potency: Plasmodium falciparum W2 proliferation inhibition.
Test [13] in a line: qHTS for differential inhibitors of proliferation of Plasmodium falciparum line HB3 (AID 1886).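 Further: parasites grown with compound for 72 h before SYBR Green readout.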 Further: potency means the concentration at half of the fitted maximal effect.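 On activity change, negative = inhibition: plate controls were vehicle for no effect and reference inhibitor for full effect.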 The settings on record: Potency: Plasmodium falciparum HB3 proliferation inhibition.
A short description of test [14]: Cell Viability - LYMP2-018 (AID 985).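 Further: compound exposure lasted 24 hr at 37 °C; nearly all actives have a fitted effect of over 50% in size.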 Further: potency means the concentration at half of the fitted maximal effect. The essentials:
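Acute cytotoxicity is scored as a concentration-dependent drop in intracellular ATP after 24 hr exposure of the lymphoblastoid line in complete culture medium, measured by luciferase luminescence. Potency is expressed as AC50 from Hill modelling.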

The nature of test [15]: Cell Viability - LYMP2-020 (AID 986).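 Further: cells exposed to compound for 24 h at 37 °C; nearly all actives have a fitted effect of over 55% in size.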 Further: potency means the concentration at half of the fitted maximal effect. The method, boiled down:
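Acute cytotoxicity in a human lymphoblastoid line is scored as a concentration-dependent fall in cellular ATP after 24 hr at 37 C in complete medium. The positive control is tetraoctylammonium bromide, and potency is given as Hill-fit AC50.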

The nature of test [16]: Cell Viability - LYMP2-022 (AID 987). Further: nearly all actives have a fitted effect of over 55% in size. Further: potency means the concentration at half of the fitted maximal effect. The essentials: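 Acute toxicity in a human lymphoblastoid line is scored as decreased intracellular ATP after 24 hr compound treatment at 37 C. ATP is measured by CellTiter-Glo luminescence; curves are fitted with the Hill equation to give AC50.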
Test [17] in a line: Cell Viability - LYMP2-026 (AID 989).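 Further: cells exposed to compound for 24 h at 37 °C; nearly all actives have a fitted effect of over 50% in size.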 Further: potency means the concentration at half of the fitted maximal effect. The method, boiled down:
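Concentration-dependent loss of intracellular ATP in human lymphoblastoid cells after 24 hr at 37 C, quantified by luciferase luminescence. AC50 derived from standard Hill equation.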

Test [18] is described as follows: Cell Viability - LYMP1-002 - Assay at 40 hr (AID 994). Further: nearly all actives have a fitted effect of over 60% in size. Further: potency means the concentration at half of the fitted maximal effect. The essentials:
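Viability in the human lymphoblastoid line was measured as intracellular ATP via CellTiter-Glo after 40 hr compound exposure. Tetraoctylammonium bromide served as positive control.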

The mark [19] stands for this setting: measured here: cell count channel max response.
Where [20] appears, read: measured here: lipid channel max response.

Values joined by “and” are separate entries in the source; they are usually repeats but may differ in a detail not shown here. Equal values may be shown once. Records with an inconclusive call do not appear. Active and inactive are the calls of the source. Unless noted, the call rests on the fitted dose curve; in most records, active means well fitted curve in the direction sought with a large enough effect; inconclusive means small, poorly fitted or top-dose-only effect, or another doubt; inactive means no such curve, though single readings can be large; an effect the other way counts as inactive or inconclusive.

Chain of DNA repair nuclease/redox regulator APEX1 (Homo sapiens) (P27695 whole entry, looked up): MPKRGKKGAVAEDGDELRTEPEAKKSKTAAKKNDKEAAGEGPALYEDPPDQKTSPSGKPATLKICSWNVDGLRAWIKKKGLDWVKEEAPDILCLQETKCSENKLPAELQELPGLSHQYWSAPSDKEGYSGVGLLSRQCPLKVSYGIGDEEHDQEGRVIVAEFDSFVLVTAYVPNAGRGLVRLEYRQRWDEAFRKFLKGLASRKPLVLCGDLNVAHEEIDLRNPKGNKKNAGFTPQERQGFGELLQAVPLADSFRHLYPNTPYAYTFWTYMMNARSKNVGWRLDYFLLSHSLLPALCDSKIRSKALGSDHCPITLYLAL
Chain of Alpha-galactosidase A (Homo sapiens) (P06280 whole entry, looked up): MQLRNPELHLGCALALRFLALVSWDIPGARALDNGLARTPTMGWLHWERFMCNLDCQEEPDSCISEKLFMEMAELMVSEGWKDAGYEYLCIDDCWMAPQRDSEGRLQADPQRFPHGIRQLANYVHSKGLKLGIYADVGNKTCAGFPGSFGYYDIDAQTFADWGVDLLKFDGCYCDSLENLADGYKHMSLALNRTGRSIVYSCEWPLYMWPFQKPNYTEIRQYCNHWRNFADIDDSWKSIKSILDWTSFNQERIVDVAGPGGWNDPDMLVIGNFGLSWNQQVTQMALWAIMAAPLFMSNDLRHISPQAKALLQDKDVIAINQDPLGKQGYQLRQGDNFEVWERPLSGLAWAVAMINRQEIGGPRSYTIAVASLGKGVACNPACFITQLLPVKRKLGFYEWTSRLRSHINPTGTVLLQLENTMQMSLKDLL

With `COc1ccc(Cc2nccc3cc(OC)c(OC)cc23)cc1OC`, the call in [1] and in test [2] was inactive.
With `C[N+](C)(C)CCCCCC[N+](C)(C)C`, the call in test [1], in test [2], in test [4], in test [5] and in test [6] was inactive. In addition, the activity change, negative = inhibition was -1.97% (inactive) in [3] (at 25.7 µM (top of the series)); 11.8% (inactive) and 0.867% (inactive) and 2.49% (inactive) in test [3] (at 57.5 µM (top of the series)). Also, the Potency entry in [7], in [8], in test [9], in test [10], in test [11] and in test [12] was “inactive” each time. In test [13], the Potency result is “inactive”.
`CC1=C(/C=C/C(C)=C/C=C/C(C)=C/C(=O)Nc2ccc(O)cc2)C(C)(C)CCC1`: the Potency in test [14] was 50.1 µM (active); in test [15], 50.1 µM (active); in test [16] it was 39.8 µM (active); in test [17] it was 39.8 µM (active); in test [18], 50.1 µM (active); in test [7] it was 3.55 µM (active). Moreover, the Potency in [8] was 6.31 µM (active); in test [9] it was 11.2 µM (active); in test [10], 12.6 µM (active); in test [11], 11.2 µM (active); in test [12], 3.98 µM (active); in [13], 12.6 µM (active). The call in test [1], in [2], in [4], in [5] and in test [6] was inactive.
Take `CC(C)OC(=O)C(C)(C)Oc1ccc(C(=O)c2ccc(Cl)cc2)cc1`: the compound was called inactive in [1], in test [2] and in test [4]. Besides, the activity change, negative = inhibition in [3] (at 25.7 µM (top of the series)) was -4.12% (inactive). The max response was -11.4% in test [3] (setting [19]) and -14.8% in test [3] (setting [20]).
Consider `O=c1cc(-c2ccc(O)cc2)oc2cc(O)cc(O)c12`, for which the compound was classed as inactive in test [1] and in test [2]. Besides, in [3] (at 57.5 µM (top of the series)), the activity change, negative = inhibition was 5.85% (inactive) and 0.858% (inactive) and 6.23% (inactive). The max response was -3.26% and -4.54% and 14.7% in [3] (setting [19]); 4.46% and -2.56% and 22.7% in [3] (setting [20]). Moreover, the Potency in test [7] is 11.2 µM (active); in test [8] it was 14.1 µM (active); in [9], 12.6 µM (active); in [12], 10 µM (active); in [13], 11.2 µM (active). The Potency entry in test [11] was “inactive”.
Regarding `CCn1cc(C(=O)O)c(=O)c2ccc(C)nc21`, the Potency entry in test [14], in test [15], in test [16], in test [17] and in test [18] was “inactive” throughout.
With `CC/C(=C(\c1ccccc1)c1ccc(OCCN(C)C)cc1)c1ccccc1`, the Potency is 50.1 µM (active) in test [14]; 50.1 µM (active) in [15]; 39.8 µM (active) in test [16]; 50.1 µM (active) in [17]; 50.1 µM (active) in test [18]; 8.91 µM (active) in [7]. Also, the Potency is 12.6 µM (active) in test [8]; 11.2 µM (active) in test [9]; 11.2 µM (active) in test [10]; 11.2 µM (active) in [11]; 7.94 µM (active) in test [12]; 11.2 µM (active) in test [13]. Further, the call in [1], in test [2], in test [4] and in [5] was inactive. In addition, in test [3] (at 57.5 µM (top of the series)), the activity change, negative = inhibition is 6.58% (inactive). Moreover, the max response was determined as 6.28% in test [3] (setting [19]) and 15.3% in [3] (setting [20]).
Consider `CC(C)(C)c1ccc(C(O)CCCN2CCC(C(O)(c3ccccc3)c3ccccc3)CC2)cc1` (stereo not drawn), for which the result in test [1], in test [2], in test [4] and in test [5] was inactive. Besides, in test [3] (at 57.5 µM (top of the series)), the activity change, negative = inhibition is -1.34% (inactive). For the same compound, the max response is -10.3% in test [3] (setting [19]) and -13.9% in [3] (setting [20]).
As for `CCCCC1C(=O)N(c2ccccc2)N(c2ccccc2)C1=O`, the Potency entry in test [14], in test [15], in test [16], in test [17] and in test [18] was “inactive” each time. The compound was called inactive in test [1], in test [2], in [4], in [5] and in test [6]. The Potency is 14.1 µM (active) in test [8], 11.2 µM (active) in test [9] and 11.2 µM (active) in test [12].
As to `COc1cccc(-c2cc(=O)c3ccccc3o2)c1N`, the result in [1], in test [2], in test [4], in test [5] and in [6] was inactive. Also, the activity change, negative = inhibition in test [3] (at 57.5 µM (top of the series)) is 1.98% (inactive). The max response was determined as 13.8% in test [3] (setting [19]) and 15.5% in test [3] (setting [20]). For the same compound, the Potency entry in [11] is “inactive”. The Potency in [12] is 12.6 µM (active).
On to `C[N+](C)(C)CC(=O)O`, for which the result in test [1] and in test [2] was inactive.
With `CC(=O)N[C@@H](CS)C(=O)O`, the outcome in [1], in test [2], in test [4], in [5] and in test [6] was inactive. Moreover, the Potency entry in test [7], in test [8], in test [9], in [10], in [11] and in test [12] was “inactive” each time. Also, in test [13], the Potency result is “inactive”.

Values taken from PubChem BioAssay (NCATS).
